In PubChem BioAssay (NCI):
Compounds without any hit were thinned out: in the full panel of roughly 83,000, 20% have a hit.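 Each cell line was grown in a 96-well plate and treated with one concentration of compound for 48 hours. Values below 10 were considered active.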 Activity calls are given as the source filed them.

What follows are compounds tested on NCI-H522 lung (assay: NCI-60 one-dose screen, 48 h (100 = growth as untreated, 0 = no growth, -100 = all killed)). Conditions: 10 µM unless noted.

Compound	growth
O=C(COc1ccc(NC(=O)Nc2ccc(Cl)c(Cl)c2)cc1)N=Nc1c(O)[nH]c2ccccc12	-42.8% (active)
COc1ccc(-c2nnc3ccc(N/N=C/c4ccc(O)cc4)nn23)cc1	46.7% (inactive)
CCCSc1nc(NCCc2c[nH]c3ccccc23)c(C#N)c(-c2ccccc2)n1	57.9% (inactive)
CSc1ccc(C(=O)Nc2ccc3nnn(/C(C#N)=C/c4ccccn4)c3c2)cc1	-84.6% (active)
CC(=O)OC[C@@]1(C)C2CC[C@]3(C)C(CC=C4C5CC(C)(C)CC[C@]5(C(=O)Nc5cccc(C)c5)CC[C@]43C)[C@@]2(C)C[C@@H](OC(C)=O)[C@@H]1OC(C)=O (stereo partly drawn)	40.3% (inactive)
CN(C)c1ccnc(CNCCSC2(c3ccccc3)c3ccccc3C=Cc3ccccc32)c1	-73.6% (active)
Cn1cc(-c2nnc(N)nc2-c2c[nH]c3ccc(F)cc23)c2cccnc21	20.4% (inactive)
Clc1cccc(-c2ccc(OCCCN3CCN(c4ccncc4)CC3)cc2)c1	-4.23% (active)
Cc1ccccc1[C@H]1C(C(=O)c2ccc(Cl)cc2)C2(N[C@@H]1c1ccccc1)C(=O)Nc1ccc(Br)cc12 (stereo partly drawn)	-17.6% (active)
CN(C)c1ccnc(CNCCSC2(c3ccc(C(F)(F)F)cc3)c3ccccc3C=Cc3ccccc32)c1	-64.9% (active)
O=C(c1ccc(OCCN2CCOCC2)cc1)C1[C@H](c2ccc(Cl)cc2)[C@@H](c2ccccc2)NC12C(=O)Nc1ccc(Cl)cc12 (stereo partly drawn)	16.3% (inactive)
COc1cc(CNC(=O)/C=C/c2ccc3c(c2)OCO3)ccc1OCc1cn(-c2ccc([N+](=O)[O-])cc2)nn1	84.9% (inactive)
CC(=O)Nc1ccc(-c2nc3cc(-c4ccc(O)cc4)ccc3n2C)cc1	1.22% (active)
Clc1cccc(Cl)c1/C=C/c1cc(/C=C/c2ccc(Br)cc2)c2ccccc2n1	97.9% (inactive)
COc1cc(OC)cc(-c2cc3ccc(N(C)C)cc3c(=O)[nH]2)c1	-19.2% (active)
CNC(=O)c1cc(Oc2ccc3nc(NC(=O)Nc4cccc(OC(F)(F)F)c4)sc3c2)ccn1	26.6% (inactive)
N#Cc1c(-c2ccc(Br)cc2)nc2n[nH]c(-c3ccc(Br)cc3)c2c1-c1ccc(F)cc1	94.1% (inactive)
CCN1CCN(Cc2ccc(C(=O)Nc3cccc(C#Cc4cccc5[nH]nc(N)c45)c3)cc2C(F)(F)F)CC1	-59.9% (active)
O=c1[nH]n(C(=S)N/N=C/c2ccccc2Cl)c(=O)c2ccccc12	-61.7% (active)

Compound	growth
CC1(C)CC[C@]2(C(=O)Nc3ccccc3)CC[C@]3(C)C(=CCC4[C@@]5(C)C[C@@H](O)[C@H](O)[C@@](C)(CO)C5CC[C@]43C)C2C1 (stereo partly drawn)	41.6% (inactive)
Nc1nnc(-c2c[nH]c3ncc(Br)cc23)c(-c2c[nH]c3ccc(F)cc23)n1	50.5% (inactive)
COc1ccc(C(=O)/C=C/c2ccccc2Br)cc1S(N)(=O)=O	-67% (active)
CSc1ccccc1NC(=O)c1ccc2nn(/C(C#N)=C/c3ccccn3)nc2c1	-92.7% (active)
O=C(N=Nc1c(O)[nH]c2ccc(Cl)cc12)c1ccc2nc(-c3ccccc3)[nH]c2c1	8.85% (active)
CC(=O)Oc1ccccc1C(=O)[Se]C(=NC1CCCCC1)NC1CCCCC1	-89.1% (active)
CSc1ccc(NC(=O)c2ccc3nnn(/C(C#N)=C/c4ccccn4)c3c2)cc1	-95.4% (active)
COc1ccc(C(=O)/C=C/c2cccnc2)cc1S(N)(=O)=O	-67.8% (active)
Cc1ccc([C@H]2C(C(=O)c3ccc(Cl)cc3)C3(N[C@@H]2c2ccccc2)C(=O)Nc2ccccc23)cc1 (stereo partly drawn)	12.9% (inactive)
CN(C)CCCNC(=O)c1cc(NC(=O)c2cc(NC(=O)c3ccc(C#Cc4ccccc4)cc3)cn2C)cn1C	-95.3% (active)
COc1ccc(C(=O)/C=C/c2cccc3ccccc23)cc1S(N)(=O)=O	-67% (active)
COc1ccc(NC(=O)c2sc3nc(C(C)C)ccc3c2N)cc1	75.7% (inactive)
COc1ccc([C@H](C)Nc2nc(Cl)nc3ccccc23)cc1	-0.556% (active)
COc1cc2oc(-c3cccc(NC(=O)[C@H](Cc4ccccc4)NC(=O)OC(C)(C)C)c3)cc(=O)c2c(OC)c1OC	30.3% (inactive)
Cc1ccc(C(=O)CSc2nc3ccc(F)cc3c(=O)n2-c2ccc(Cl)cc2)cc1	63.8% (inactive)
CC(C)Sc1nc(NCCc2c[nH]c3ccccc23)c(C#N)c(-c2ccc(F)cc2)n1	39.8% (inactive)
OCNc1ccc(-n2cnc3cc(-c4ccc(O)cc4)ccc32)cc1C(F)(F)F	-15.7% (active)
Cc1cc2nc3c4ccccc4n(CCNCCN(C)C)c3nc2cc1C	17.7% (inactive)
COc1ccc2c(c1)C(=N/N=C(\C)c1ccc(OC)c(S(N)(=O)=O)c1)C(=O)N2	84% (inactive)
